# High-throughput results as filed in PubChem BioAssay.
# Only some compounds are listed: those with a hit (about 1.6% of all), similar ones and a draw of the others.
# p53ts 39C kill = cytotoxicity in p53ts cells at nonpermissive temperature. 1.5% of 130,000 active. H1299-p53A138V viability at 39C, ATP luminescence, 24 h. AID 902. Potency, µM (doses to about 46.1 µM), hits mostly cytotoxic; also: nearly all actives have a fitted effect of over 55% in size
# Imprint erasure = genomic imprint erasure induction | mouse ES Peg3-LacZ reporter, beta-gal luminescence, 40 h | Potency, µM (top dose mostly 60.7 µM), usual class: activators | 0.02% of 110,000 active
#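 Each well holds 300 Peg3LacZ-Neo (maternal) female ES cells incubated 40 h at 37C, 5% CO2. LacZ is measured by BetaGlo luminescence, with AC50 and maximum efficacy derived from dose-response curves.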
# UbGFP stabilizer = inhibits proteasome, raising ubiquitin-GFP reporter fluorescence; Ubiquitin-GFP reporter cells, proteasome inhibition, GFP fluorescence; response scale: untreated = 0%, 10 µM MG-132 = 100%; Potency, µM (titrated, usually from 45.9 µM), most hits filed as activators; 67,000 tested, under 10 active; AID 526; active = well fitted activation curve with a large enough effect, not every such curve was filed as active; inconclusive = small, poorly fitted or top-dose-only effect, or another doubt; inactive = no such curve, though single readings can be large or run the other way
#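 GFP accumulation read-out: laser plate cytometry counting ubiquitin(G76V)-GFP-expressing U2OS cells after 4 hr compound exposure at 37 °C. Titrations spanned 46 uM to 2.9 nM; 0% = basal, 100% = 10 uM MG-132; concentration-response curves fitted.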
# Epigenetic mod = epigenetic modulators derepressing GFP locus in mouse cells; mouse C127i GFP locus derepression, cytometry, 30 h; AID 597; Potency, µM (doses to about 46.1 µM); 0.09% of 68,000 active
#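 Read-out is the number of GFP-positive cells, scored as fluorescent objects 20 to 120 um wide, reflecting derepression of a silenced CMV-GFP reporter in murine C127i cells after 30 h compound exposure at 37 C.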
# HBB splicing = alters splicing of the hemoglobin beta chain. 0.06% of 65,000 active. HBB splicing reporter cell assay, activation; EGFP reporter with mutant IVS2-654 intron; response scale: normalised to 500 nM splice-correcting PNA. AID 925. Potency, µM (series often up to 46.1 µM), usual class: activators
#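 Compounds were applied for 2 days to HeLa EGFP-654 cells, 500/well in Optimem with 2% FCS. The reporter's EGFP is disrupted by mis-splicing of beta-globin intron IVS2-654. Readout: summed well GFP fluorescence from 488 nm laser scanning; reference was 500 nM antisense […] 654 PNA.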
# p53ts 32C tox = kills p53ts cells at the permissive temperature; Potency, µM (top dose mostly 46.1 µM), usual class: cytotoxic; AID 924; 0.93% of 130,000 active; H1299-p53A138V at 32C, ATP luminescence viability, 24 h; also: nearly all actives have a fitted effect of over 55% in size
#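 H1299-p53 A138V cells (temperature-sensitive p53) exposed 24 h to up to 46 uM compound at 32C, where p53 is wild-type in conformation. Viability read as ATP luminescence and normalised to DMSO and 100 uM tamoxifen. AC50 fitted with the Hill equation.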
# A number is an active result; i = inactive; ? = inconclusive; nt = no result given; [ ] = remark or other dose. Unless noted, calls follow the shape of the dose curve; as a rule, active = well fitted curve in the direction sought with a large enough effect; inconclusive = small, poorly fitted or top-dose-only effect, or another doubt; inactive = no such curve, though single readings can be large; an effect the other way counts as inactive or inconclusive.
SMILES,p53ts 39C kill,Imprint erasure,UbGFP stabilizer,Epigenetic mod,HBB splicing,p53ts 32C tox
CCN(CC)c1ccc2cc(C(N)=O)c(=O)oc2c1,i,nt,nt,nt,nt,i
COC(=O)C1CCCN1S(=O)(=O)c1ccc2ccccc2c1 (stereo not given),i,nt,i,i,nt,i
NCCCCCCNS(=O)(=O)c1ccc2c(Cl)cccc2c1,32µM,i,i,i,nt,i
Cc1cc(Nc2cccc(C(F)(F)F)c2)ncn1,i,i[10.9 µM],nt,nt,nt,i
N#C/C(=C/c1ccc(N2CCCCCC2)o1)c1ccc(F)cc1,i,i,i,3.2µM,?,i
CCN(CC)c1ccc2cc(-c3nnc(-c4cccc(Cl)c4)o3)c(=O)oc2c1,i,i[10.9 µM],nt,nt,nt,i
Oc1c(I)cc(Cl)c2cccnc12,7.94µM,i,i,i,i,?
CC(=O)Nc1nc(=O)c2ccccc2s1,i,i,i,i,nt,i
Cc1ccc(CNC(=O)Cn2nc(C)n3cccc3c2=O)cc1,i,i[10.9 µM],nt,nt,nt,i
CCc1ccccc1NC(=O)Cn1c(=O)n(CCc2ccccc2)c(=O)c2sc3ccccc3c21,10µM,i[10.9 µM],nt,nt,nt,i
CCCn1c(-c2ccc(OC)cc2)nc2ccccc21,i,i,i,i,i,i
Cc1cccc(-n2ncc3c(N4CCCC4)ncnc32)c1,5.01µM,i,i,i,i,3.16µM
Oc1ccc(CN2CCN(Cc3ccccc3)CC2)c2cccnc12,i,i,i,?,nt,?
COc1ccc(-c2cc(C(F)(F)F)nc(S(C)(=O)=O)n2)cc1,20µM,i[10.9 µM],nt,nt,nt,?
Nc1ccc(O)c(-c2nc3ccccc3s2)c1,i,i,i,i,i,i
CC(C)C(=O)Nc1ccc(-c2nc3cccnc3o2)cc1,10µM,i,i,i,i,10µM
O=C(Nc1ccc(F)cc1)c1csc2c1CCCCC2,?,i[10.9 µM],nt,nt,nt,16µM
CN(C)c1ccc(-c2nc(N3CCNCC3)c3ccccc3n2)cc1,10µM,i,i,i[9.22 µM],i,12.6µM
Cc1ccc(Sc2ccc(N3CCC(C(=O)Nc4cc(C)cc(C)c4)CC3)nn2)cc1,13µM,i[10.9 µM],nt,nt,nt,?
Cc1ccc(-n2nc(CO)c(C(=O)NCCO)n2)cc1,?,i[10.9 µM],nt,nt,nt,?
Cc1ccc(N(C)S(=O)(=O)c2nnc(NC(=O)CC(C)C)s2)cc1,i,i[10.9 µM],nt,nt,nt,i
O=C(Nc1nnc(-c2cc(Cl)ccc2Cl)o1)c1ccc2c(c1)OCCO2,i,i[10.9 µM],nt,nt,nt,i
Cc1ccc(NC(=O)Cn2cccc2)cc1C,i,i,i,i,i,i
CCOc1ccc(-c2ccc(CO)o2)cc1N,?,i[10.9 µM],nt,nt,nt,16µM
CCC(=O)Nc1ccc(NC(=O)c2cc3ccccc3o2)cc1,i,i,i,i,i,i
SMILES,p53ts 39C kill,Imprint erasure,UbGFP stabilizer,Epigenetic mod,HBB splicing,p53ts 32C tox
O=C(Nc1sc2c(c1C(=O)O)CCCCC2)c1ccco1,13µM,i,i,i,i,13µM
Cc1ccc(NC(=O)N2CCc3ccccc32)cc1,5µM,nt,nt,nt,nt,4.5µM
O=[N+]([O-])c1cccc(/C=N\Nc2ccc3ccccc3n2)c1O,3.98µM,i[10.9 µM],i[9.17 µM],i[9.22 µM],i[9.22 µM],2.51µM
Cc1ccc(-n2c(=O)c3ccc(C(=O)NCc4ccco4)cc3n(CC(=O)Nc3ccc(C)c(F)c3)c2=O)cc1,?,i[10.9 µM],nt,nt,nt,i
COc1ccc(-c2cc(=O)c3ccccc3s2)cc1,25.1µM,i,i,i,i,12.6µM
O=C(Nc1ccc(F)cc1)N(CCCN1CCOCC1)Cc1cc2cc3c(cc2[nH]c1=O)OCO3,i,nt,i,i,nt,i
CC(CNC(=O)c1ccc(Cn2c(SCc3ccccc3)nc3cccnc32)cc1)c1ccccc1 (stereo not given),nt,nt,nt,nt,nt,i
O=C(c1cc(-c2cccc(O)c2)on1)N1CCOCC1,?,i,i,i,i,10µM
O=C(N/N=C/C=C\c1ccccc1[N+](=O)[O-])c1cc(-c2ccc3ccccc3c2)n[nH]1,i,nt,nt,nt,nt,i
O=C(N=c1nc2ccccn2s1)c1ccccc1,?,i,i,i,i,2µM
O=C(C1CCCN(S(=O)(=O)c2cccc3nsnc23)C1)N1CCN(c2ccccc2Cl)CC1 (stereo not given),i,i[10.9 µM],nt,nt,nt,i
Cc1ccc(NC(=O)c2ccc(NC(=O)N3CCSc4ncccc43)cc2)c(Cl)c1,?,i[10.9 µM],nt,nt,nt,10µM
O=C(NC1=NCCS1)Nc1ccccc1,16µM,i,i,i,i,10µM
CCN(CC)c1nc(-c2ccc(C(C)(C)C)cc2)nc2ccccc12,12.6µM,i[10.9 µM],nt,nt,nt,12.6µM
Fc1ccc(-c2nnc(Cc3nnc(-c4ccc(F)cc4)o3)o2)cc1,i,i,i,i,i,i
CCCCOc1ccc(-c2nn(-c3ccccc3)cc2C2NC(=O)NC(C)=C2C(=O)OCC)cc1 (stereo not given),?,i[10.9 µM],nt,nt,nt,i
O=C1CC(c2ccncc2)c2cc3c(cc2N1)OCO3 (stereo not given),i,i,i,i,i,i
C=CCN1C(=O)C2C(C(=O)NCc3ccccc3)C3(C)C=CC2(O3)C1C(=O)NC(C)(C)C (stereo not given),i,10µM,i,i,i,i
Cc1cccc(-c2nc(CN3CCCC(C(=O)NCCc4ccc(Cl)cc4)C3)c(C)o2)c1 (stereo not given),12.6µM,i[10.9 µM],nt,nt,nt,?
COc1cc(Cl)c(C)cc1NC(=O)c1ccc2c(Cl)c3c(nc2c1)CCC3,i,?,nt,nt,nt,i
Cc1cc(C)cc(NC(=O)Cn2nnc(C(=O)NCc3ccccc3Cl)c2N)c1,7.9µM,i[10.9 µM],nt,nt,nt,?
COc1ccc(-c2nc(Cn3c(SCc4cccc(F)c4)nc4ccncc43)c(C)o2)cc1OC,i,i,i,i,i,i
Cc1ccc2nc(/C(C#N)=C/c3ccc(-c4ccc(F)cc4F)o3)[nH]c2c1,5µM,i[10.9 µM],nt,nt,nt,6.3µM
CCOc1ccc2nc(N3CCCC(C(=O)NCCCN4CCOCC4)C3)sc2c1 (stereo not given),i,i,i,i,i,10µM
CNS(=O)(=O)c1ccc(NC(=O)c2cnn3c(C(F)F)cc(-c4ccccc4)nc23)cc1,13µM,i[10.9 µM],nt,nt,nt,i
SMILES,p53ts 39C kill,Imprint erasure,UbGFP stabilizer,Epigenetic mod,HBB splicing,p53ts 32C tox
Cc1ccc(Nc2nc3nonc3nc2Nc2cccc(C(F)(F)F)c2)cc1Cl,10µM,i[10.9 µM],nt,nt,nt,13µM
COc1cc(OC)c(NC(=O)NCc2ccc3c(c2)CCN3C(=O)c2ccccc2)cc1Cl,i,i[10.9 µM],nt,nt,nt,i
CCc1c(C)c2cc(Cl)c(O)c(CN3CCCCC3)c2oc1=O,nt,nt,nt,i,nt,nt
C=CCC1CCCC(=O)N2CCCC12 (stereo not given),nt,i,nt,nt,nt,nt
CCN1c2ccccc2NC2N=C(OC)C(c3ccccc3)C21 (stereo not given),12.6µM,i,i,i,i[9.22 µM],?
COc1cccc(Nc2sc(C(=O)c3ccc(Cl)cc3)c(N)c2C(=O)NCc2ccc(C)cc2)c1,i,i[10.9 µM],nt,nt,nt,i
Fc1ccc(-c2ccc(CNCCSc3nnnn3-c3ccccc3)o2)cc1Cl,i,i[10.9 µM],nt,nt,nt,i
